Source: PubChem (National Center for Advancing Translational Sciences (NCATS))
In the library only some 2.5% were active in any assay of this set; here they are far more common.
VACV mCherry inh: qHTS for Stage-Specific Inhibitors of Vaccinia Orthopoxvirus: mCherry Reporter Primary qHTS | Vaccinia virus mCherry reporter infection, fluorescence | Potency, µM (series often up to 36.5 µM), hits mostly inhibitors | 310,000 tested, 0.63% active | AID 720579, 2013; calls by dose curve; tested in A549 cells; also: nearly all actives have a fitted effect of over 35% in size
Lassa entry inh: qHTS for Inhibitors of binding or entry into cells for Lassa Virus; Lassa virus pseudotype entry inhibition, cell reporter; Potency, µM (titrated, usually from 37.9 µM), usual class: inhibitors; 300,000 tested, 1.2% active; calls by dose curve; tested in HEK293 cells; also: nearly all actives have a fitted effect of over 50% in size
Vaccinia Venus: qHTS for Stage-Specific Inhibitors of Vaccinia Orthopoxvirus: Venus Reporter Primary qHTS | Vaccinia virus Venus reporter expression, fluorescence | Potency, µM (titrated, usually from 36.5 µM), hits mostly inhibitors | 330,000 tested, 0.46% active; calls by dose curve; tested in A549 cells; also: nearly all actives have a fitted effect of over 30% in size
Marburg entry inh: qHTS for inhibitors of binding or entry into cells for Marburg Virus; Marburg virus pseudotyped entry inhibition, cell reporter; Potency, µM (top dose mostly 37.8 µM), usual class: inhibitors; 300,000 tested, 1.8% active; AID 540276, 2011; calls by dose curve; tested in HEK293 cells
Of the large screens only hits and unclear results are named; the others gave an inactive call; ! = repeats disagree.

Cn1c2c(c3cnc4cc(Cl)ccc4c31)CNCC2	none (no result: Lassa entry inh, Marburg entry inh)
CC(=NNC(=S)SCc1ccccc1)c1ccccn1	VACV mCherry inh 10µM, Lassa entry inh 1.58µM, Vaccinia Venus inconclusive, Marburg entry inh 0.891µM
Cc1cccc(N=C2CSC(=O)N2)c1	none
CC1C/C(=N\Nc2ccc(S(N)(=O)=O)cc2[N+](=O)[O-])CC(C)(C)C1 (stereo not given)	Lassa entry inh inconclusive, Vaccinia Venus inconclusive, Marburg entry inh inconclusive
CC1CCC(C(C)C)C(OCC(O)CN2CCCC(C)C2)C1 (stereo not given)	VACV mCherry inh inconclusive, Lassa entry inh 5.62µM, Marburg entry inh inconclusive
COc1ccc2c(c1)c(C(=O)CN1CCN(C)CC1)c(C)n2Cc1ccccc1	Vaccinia Venus inconclusive, Marburg entry inh 20µM (no result: VACV mCherry inh)
O=C([C@@H]1C[C@@H](Sc2nc3ccccc3[nH]2)CN1Cc1ccc(C(F)(F)F)cc1)N1CCN(c2ccccc2F)CC1	none (no result: Lassa entry inh, Marburg entry inh)
O=C(Nc1ccc(Cl)cc1)N1CCN(c2ccc3nnc(-c4ccccc4)n3n2)CC1	VACV mCherry inh 10µM, Vaccinia Venus inconclusive (no result: Lassa entry inh)
Cc1ccc(C(=O)NCCC2=CCCCC2)cc1S(=O)(=O)N1CCCCC1	VACV mCherry inh inconclusive, Lassa entry inh 7.9µM, Marburg entry inh inconclusive
CNc1ccc(C=C2c3ccccc3-c3ccccc32)cc1	Vaccinia Venus inconclusive (no result: Lassa entry inh, Marburg entry inh)
CC(=O)C1(C)CCC2C3C=C(C)C4=CC(=O)CCC4(C)C3CCC21C (stereo not given)	Lassa entry inh inconclusive, Marburg entry inh 11.2µM
O=C(Nc1cccc(S(=O)(=O)N2CCCCC2)c1)c1ccc([N+](=O)[O-])o1	VACV mCherry inh 11.2µM, Vaccinia Venus 10µM (no result: Lassa entry inh, Marburg entry inh)
O=C(CNC(=O)c1ccccc1)N/N=C/c1ccc([N+](=O)[O-])s1	VACV mCherry inh 10µM, Vaccinia Venus 10µM, Marburg entry inh inconclusive
COC(=O)C1CCN(Cc2ccc3c(c2)CN(C(=O)c2ccc(-n4cnnn4)cc2)CCO3)CC1	none (no result: Lassa entry inh, Marburg entry inh)
Cc1ccc(S(=O)(=O)C2(S(=O)(=O)c3ccc(C)cc3)CC2)cc1	Lassa entry inh inconclusive, Marburg entry inh 11.2µM
Cc1ccc(-c2nc(NCCCN(C)C)c3ccccc3n2)cc1	none (no result: Lassa entry inh, Marburg entry inh)
Nc1ccc(Br)c[n+]1Cc1cccc2cccnc12	Marburg entry inh 10µM
COc1ccc(/C=N/NC(=O)c2ccc3c(c2)OCCO3)cc1[N+](=O)[O-]	none
Cc1ccsc1/C=N/Nc1nc(=O)[nH]nc1C	VACV mCherry inh inconclusive, Lassa entry inh 18µM, Marburg entry inh inconclusive
Cc1cc(C)nc(N/N=C/c2sccc2C)n1	Marburg entry inh inconclusive
CCN(c1ccc(C(O)(C(=O)OC)C(F)(F)F)cc1)S(=O)(=O)c1ccccc1 (stereo not given)	Lassa entry inh inconclusive
COc1ccccc1C1CC(c2c(-c3ccccc3)c3cc(Cl)ccc3[nH]c2=O)=NN1S(C)(=O)=O (stereo not given)	VACV mCherry inh 11.2µM, Lassa entry inh inconclusive, Vaccinia Venus 11.2µM, Marburg entry inh inconclusive
O=C1CCCC2=C1[C@H]1O[C@](CCCCN3C(=O)c4ccccc4C3=O)(Cc3ccccc31)O2	none (no result: VACV mCherry inh, Lassa entry inh, Vaccinia Venus)
CCOC(=O)C(O)(c1ccc(N(CC)C(=O)OC)cc1)C(F)(F)F (stereo not given)	Lassa entry inh inconclusive (no result: VACV mCherry inh, Vaccinia Venus)
O=C(CNCCc1ccc(Cl)cc1)Nc1ccc(C(=O)N2CCCCC2)cc1	Lassa entry inh inconclusive, Marburg entry inh 11.2µM
CCOc1ccc2ncc(S(=O)(=O)c3ccccc3)c(N3CCN(c4ccc(OC)cc4)CC3)c2c1	Lassa entry inh inconclusive, Marburg entry inh inconclusive
Cc1ccc2nc(-c3ccc(NC(=O)CCS(=O)(=O)c4ccccc4)cc3)sc2c1	Lassa entry inh 1.8µM, Marburg entry inh inconclusive
COC(=O)CC=C[C@@H](C)[C@H](OC)c1cc(OC)ccc1Br	none (no result: VACV mCherry inh, Lassa entry inh, Vaccinia Venus)
O=C(/C=C/c1ccccc1)c1cc(Br)ccc(=O)c1O	Lassa entry inh inconclusive, Vaccinia Venus inconclusive, Marburg entry inh 20µM (no result: VACV mCherry inh)
CCOC(=O)/C(=N\Nc1ncnc2ccccc12)c1ccc(OC)cc1	Lassa entry inh inconclusive, Marburg entry inh inconclusive
O=S(=O)(CCN1CCSCC1)c1ccccc1	VACV mCherry inh 12.6µM, Vaccinia Venus inconclusive
NS(=O)(=O)c1ccc(N/N=C2/CCCCC2C2CCCCC2)c([N+](=O)[O-])c1 (stereo not given)	VACV mCherry inh 20µM, Lassa entry inh inconclusive, Vaccinia Venus 16µM, Marburg entry inh inconclusive
CCCC(O)(c1ccc(Cl)cc1)C(CN1CCOCC1)c1ccc(Cl)cc1 (stereo not given)	Marburg entry inh 7.94µM
CC(CNCCCn1ccc(NC(=O)OCc2ccccc2)nc1=O)c1ccccc1 (stereo not given)	none (no result: Lassa entry inh, Marburg entry inh)
Cn1cc(CN2CCN(c3ccccc3)CC2)c2ccccc21	Marburg entry inh 14.6µM (no result: VACV mCherry inh, Vaccinia Venus)
CC(C)Oc1cccc(C(=O)C2CCCN(Cc3cccn3-c3ccccn3)C2)c1 (stereo not given)	Lassa entry inh 11µM, Marburg entry inh inconclusive
C[C@H]1CC[C@H]2C(=O)N(Cc3cccc([N+](=O)[O-])c3)C[C@H](O)CN2[C@H]1c1cccc(Br)c1	Lassa entry inh inconclusive (no result: VACV mCherry inh, Vaccinia Venus)
COc1ccccc1C(=O)N[C@@H]1c2ccccc2C2(CCN(Cc3c(O)cccc3OC)CC2)[C@H]1O	Vaccinia Venus inconclusive (no result: Lassa entry inh, Marburg entry inh)
O=C(Cc1cccc2ccccc12)NO	none (no result: Lassa entry inh, Marburg entry inh)
CCOc1c(Br)cc(/C=N\NC(=O)c2ccccc2)cc1OC	Marburg entry inh inconclusive
Cn1c(=O)c2c(SCC(=O)N3CCCc4ccccc43)nc(CC(C)(C)C)nc2n(C)c1=O	VACV mCherry inh inconclusive, Vaccinia Venus 11.2µM (no result: Lassa entry inh, Marburg entry inh)
O=C(/C=C/c1cccnc1)c1ccc(F)c(F)c1	Marburg entry inh 7.1µM
O=C1N[C@@H](Cc2ccccc2)COC(=O)[C@@H](Cc2ccc(F)cc2)CC/C=C/C[C@@H]1CC(=O)N(CCO)Cc1ccccc1	VACV mCherry inh 10µM, Vaccinia Venus inconclusive (no result: Lassa entry inh, Marburg entry inh)
CC(=O)Oc1ccc2ccc(=O)oc2c1	VACV mCherry inh 100µM, Vaccinia Venus 0.0025µM (no result: Lassa entry inh, Marburg entry inh)
CC(C)C[C@@H](CN1CCCC1CN1C(=S)NC[C@@H]1Cc1ccc(O)cc1)N1C[C@H](Cc2ccccc2)N(CC2CCCCCC2)C1=S (stereo not given in full)	none (no result: Lassa entry inh, Marburg entry inh)
COc1ccc(NC(=O)CSc2nc3ccccc3c(=O)n2CCCN2CCC(C)CC2)c(OC)c1	Lassa entry inh inconclusive, Marburg entry inh inconclusive
COc1ccccc1C(=O)N[C@@H]1c2ccccc2C2(CCN(Cc3ccc4c(c3)OCO4)CC2)[C@H]1O	none (no result: Lassa entry inh, Marburg entry inh)
Cc1ccc(C(=O)CSc2cnc3ccccc3n2)cc1C	Lassa entry inh inconclusive, Marburg entry inh 18µM
CCCCn1c(-c2ccc(C(C)(C)C)cc2)nc2cc3[nH]c(=O)c(C(C)C)nc3cc21	VACV mCherry inh 10µM, Vaccinia Venus inconclusive (no result: Lassa entry inh, Marburg entry inh)
CC(C)C[C@@H](CN1CCCC1CN1C(=S)NC[C@@H]1Cc1ccc(O)cc1)N1C[C@H](Cc2ccc(O)cc2)N(CC2CCCCCC2)C1=S (stereo not given in full)	VACV mCherry inh 6.31µM, Vaccinia Venus 11.2µM (no result: Lassa entry inh, Marburg entry inh)
COC(=O)c1cccc(NC(=O)/C=C/c2ccc3c(c2)OCO3)c1	VACV mCherry inh inconclusive, Lassa entry inh 11µM, Vaccinia Venus inconclusive, Marburg entry inh inconclusive
COc1cc(OC)c(C(=O)O/N=C(\N)c2ccccn2)cc1OC	none (no result: Lassa entry inh, Marburg entry inh)
COc1cccc(CNC(=O)c2c(OC)cc(=O)n3c2CCN(C(=O)c2cc(F)cc(F)c2)CC3)c1	none (no result: Lassa entry inh, Marburg entry inh)
Cc1ccccc1OCCOCCN1CCCCCC1	Marburg entry inh 10µM
